Bioassay records deposited in PubChem BioAssay by National Center for Advancing Translational Sciences (NCATS).
TrxR1 substrate – substrates of rat thioredoxin reductase 1 | O89049 | purified TrxR1 substrate turnover, NADPH consumption readout | Potency, µM (series often up to 114 µM), for inactives: top-dose activity change, negative = substrate turnover | actives 0.01% (n = 390,000) | AID 588456; also: potency is read from the fitted curve at half-maximal effect; nearly all actives have a fitted effect of over 50% in size
Target sequence (O89049 whole entry, looked up): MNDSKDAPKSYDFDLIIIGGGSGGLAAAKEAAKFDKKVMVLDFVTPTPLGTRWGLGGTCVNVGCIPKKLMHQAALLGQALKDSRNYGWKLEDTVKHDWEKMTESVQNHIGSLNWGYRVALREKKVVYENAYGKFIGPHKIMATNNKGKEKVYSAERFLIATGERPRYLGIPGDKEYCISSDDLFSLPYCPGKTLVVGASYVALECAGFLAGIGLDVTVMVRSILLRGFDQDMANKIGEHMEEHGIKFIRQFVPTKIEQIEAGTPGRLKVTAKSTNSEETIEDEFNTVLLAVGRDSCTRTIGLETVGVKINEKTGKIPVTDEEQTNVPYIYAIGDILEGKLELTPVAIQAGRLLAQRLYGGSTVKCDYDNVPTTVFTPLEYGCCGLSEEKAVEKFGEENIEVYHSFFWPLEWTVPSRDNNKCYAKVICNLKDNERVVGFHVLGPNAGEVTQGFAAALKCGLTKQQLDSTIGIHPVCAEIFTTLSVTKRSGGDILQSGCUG
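Rat TrxR1, dispensed at 90 nM, was prereduced with 400 uM NADPH (final) for 5 min at ~22 deg C, then incubated with compound 15 min before 400 uM selenite. A first-read NADPH fluorescence drop versus no-compound background flagged substrates.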
Giardia killer – kills Giardia lamblia | actives 0.15% (n = 340,000) | Giardia lamblia trophozoite viability | activity change, % at 7.66 µM, hits read low | AID 540267; in the data active = activity change below about -80%; inconclusive = between about -30% and that limit;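 also: parasites exposed to compound for two days anaerobically before the ATP read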
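ATP-content bioluminescence gauges trophozoite survival. Cells (100/well) receive compound and incubate anaerobically for 48 hrs at 37 deg C; detection reagent follows for 15-30 min at room temperature.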
GALK inh – inhibitors of human galactokinase; Purified GALK, Kinase-Glo residual ATP luminescence; Potency, µM (series often up to 57.5 µM), for the others: at the highest dose activity change, negative = inhibition, hits mostly inhibitors; P51570; actives 0.007% (n = 270,000); AID 1868; also: potency is read from the fitted curve at half-maximal effect
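Human GALK (5 nM) with 35 uM ATP and 100 uM galactose in 20 mM HEPES pH 8.0, 5 mM MgCl2, 60 mM NaCl, 1 mM DTT, 0.01% BSA. After 1 h at room temperature, leftover ATP was read by Kinase-Glo Plus luminescence.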
TrxR1 inh – blocks rat thioredoxin reductase 1 | O89049 | AID 588453 | actives 1% (n = 390,000) | recombinant rTrxR1, NADPH fluorescence consumption, selenite substrate | Potency, µM (titrated, usually from 114 µM), for the others: at the highest dose activity change, negative = inhibition, usual class: inhibitors; also: potency is read from the fitted curve at half-maximal effect; nearly all actives have a fitted effect of over 65% in size
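Rat TrxR1 (90 nM in the dispensed reagent) was pre-reduced with 400 uM NADPH for 5 min at room temperature, then incubated with compound for 15 min. After 400 uM selenite was added, NADPH fluorescence (Ex 340/Em 450 nm) was followed for 8 min.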
PI4K2A block – PI4K2A (human) kinase inhibition; activity change, negative = inhibition, % at 76.9 µM; actives 0.13% (n = 420,000); AID 1346378; purified PI4K2A, ADP-Glo luminescence, 1 h; active compounds read low; in the data active = activity change below about -50%; inconclusive = mostly about -30% to -49%;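 also: -100% = wells without enzyme as full effect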
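In this quantitative HTS, ADP production by PI4K2A was quantified luminescently after 1 h at ambient temperature; 100 microM adenosine served as plate-quality control.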
FBPA coupling cs – coupling enzyme interference in Giardia aldolase counter-screen. coupling enzyme system counterscreen, AmpLite Red fluorescence. activity change, negative = inhibition, % at 58.2 µM, hits read low. actives 0.67% (n = 290,000). AID 2472; in the data active = activity change below about -30%
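First, compound is pin-transferred into glyceraldehyde-3-phosphate coupling-enzyme reagent at 57.5 uM final and held 10 min at RT. Next, substrate, coupling system and AmpLite Red are added. After 20 min RT, fluorescence (525/598 nm) is read.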
Starred values were filed as active, the others as inactive; ? = inconclusive; · = no result given; ! = a repeat was not active; [ ] = remark or other dose. Shown are actives, neighbours in structure and some others; about 1.5% of the full set was active somewhere. Unless noted, calls follow the shape of the dose curve; as a rule, active = well fitted curve in the direction sought with a large enough effect; inconclusive = small, poorly fitted or top-dose-only effect, or another doubt; inactive = no such curve, though single readings can be large; an effect the other way counts as inactive or inconclusive. Unless noted, % is scaled to controls: 0 for no effect and ±100 for the full control effect.

SMILES	TrxR1 substrate	Giardia killer	GALK inh	TrxR1 inh	PI4K2A block	FBPA coupling cs
COc1ccc(OC)c(C2CC(=O)N3CN(c4ccccc4F)CSC3=C2C#N)c1 (centres undefined)	0%[57.1 µM]	-24	2%	?	-10	-84*
CN(Cc1ccco1)S(=O)(=O)c1nnc(NC(=O)c2ccccc2Cl)s1	2%	13	3%	25µM*!	-16	·
O=[N+]([O-])c1ccc(/C=N\NS(=O)(=O)c2ccc(F)cc2)o1	-20%	?	4%	32µM*	3	0
O=C(COc1ccc2cc(-c3ccccc3)c(=O)oc2c1)NCC1CCC(C(=O)O)CC1 (centres undefined)	892%	-11	·	32µM*	3	0
COc1ccc(-n2nc3c(N4CCCC(C(=O)NCc5ccc(C)cc5)C4)nnc(C)c3c2C)cc1 (centres undefined)	2%[57.1 µM]	·	·	7%[57.1 µM]	2	·
COc1ccc(CNc2ccncc2)c(OC)c1OC	3%	4	·	0%	5	·
CCN(CC)c1ccc(NC(=O)c2cccn2-c2nnc(N3CCCCC3)s2)c(C)c1	4%[57.1 µM]	·	·	24%[57.1 µM]	2	·
Nc1ccc(-c2nc3ncccc3o2)c(O)c1	213%	-10	2%	89µM*	-2	2
O=[N+]([O-])c1ccc(/C=N/NC(=S)Nc2ccccc2)o1	-14%	?	0%	18µM*	-6	6
CC1CC(C)CN(CCCNS(=O)(=O)c2cc3c(cc2Br)CCN3C(=O)C2CC2)C1 (centres undefined)	·	·	·	·	-3	·
CC1=C(C(=O)Nc2ccccc2)C(c2ccncc2)n2nc(SCc3ccccc3F)nc2N1 (centres undefined)	10%	·	·	33%	1	·
CC(C)c1ccc(CN(C(=O)/C=C/c2ccco2)C2CCS(=O)(=O)C2)cc1 (centres undefined)	0%[57.1 µM]	-5	0%	14µM*	-9	-1
O=C(N/N=C/c1ccc([N+](=O)[O-])o1)c1ccccc1NS(=O)(=O)c1cccs1	-1%	?	5%	40µM*	-6	-8
CC(C)(C)[C@H](NC(=O)c1cc(Cl)cc(Cl)c1)C(=O)N1CCC[C@H]1C(=O)N[C@H](C#N)CC(=O)O	·	·	·	·	-6	·
CCc1ccc(S(=O)(=O)c2cn(C)c3cc(N4CCC(C)CC4)c(F)cc3c2=O)cc1	17%	·	·	16%	-5	·
COc1ccc2nc(Sc3c([N+](=O)[O-])nc(C)n3Cc3ccccc3)[nH]c2c1	-12%	-8	0%	7.1µM*	8	1
O=C1CCCC2=C1C(c1ccco1)Nc1ccc3ccccc3c12 (centres undefined)	27%	-15	3%	40µM*	-13	-9
O=C(CCc1ccc(S(=O)(=O)N2CCOCC2)cc1)N/N=C/c1ccc(O)c(O)c1O	-17%	5	0%	-27%	-7	-31*
CC[C@H](C)[C@H](NC(=O)[C@H](CC(C)C)NC(=O)[C@H](CO)NC(=O)[C@H](CCC(=O)O)NC(=O)[C@H](CC(C)C)NC(=O)[C@H](Cc1ccc(O)cc1)NC(=O)[C@H](CCCCN)NC(=O)[C@H](CCCCN)NC(=O)[C@H](C)NC(=O)[C@H](CO)NC(=O)[C@H](CC(C)C)NC(=O)[C@H](CCC(N)=O)NC(=O)CNC(=O)[C@H](CC(C)C)NC(=O)[C@H](CC(C)C)NC(=O)[C@H](CCCNC(=N)N)NC(=O)[C@H](CO)NC(=O)[C@H](Cc1ccccc1)NC(=O)[C@H](CC(=O)O)NC(=O)[C@H](CO)NC(=O)[C@@H](NC(=O)[C@H](Cc1ccccc1)NC(=O)[C@@H](NC(=O)CNC(=O)[C@H](CC(=O)O)NC(=O)[C@H](C)NC(=O)[C@@H](N)Cc1cnc[nH]1)C(C)C)[C@@H](C)O)C(N)=O	·	·	·	·	·	-3
CC/C(=C\C(=O)c1ccncc1)Nc1ccc(O)cc1	4%[57.1 µM]	-3	6%	7%[57.1 µM]	-50*	-23
Nc1c(Cl)cc(C2=NCCn3c2c2ccccc2[n+]3[O-])cc1Cl	9%[57.1 µM]	?	·	11%[57.1 µM]	-1	·
COC(=O)CCC(=O)OC1(C)C(=O)C=C2C=C(C3CC3)N(CC(C)C)C=C2C1=O (centres undefined)	·	·	-1%	·	·	-45*
O=C(O)c1ccc(N=Cc2c(O)ccc3ccccc23)cc1	-4%	6	-3%	-7%	-1	-36*
CN(C)Cc1cc(O)c(CN(C)C)cc1O	-14%	10	·	14µM*	-23	-32*
Cc1ccc(C(=O)n2ccc3ccc(-c4ccc5ccn(Cc6ccccc6)c5c4)cc32)cc1	·	·	·	·	-6	·
SMILES	TrxR1 substrate	Giardia killer	GALK inh	TrxR1 inh	PI4K2A block	FBPA coupling cs
CCOC(=O)c1c(OCC)[nH]c2c1cc(O)c1ccccc12	11%[57.1 µM]	6	1%	-15%	1	-49*
COc1cc(NC(=O)C2CCN(S(=O)(=O)c3ccc4c(c3)oc(=O)n4C)CC2)cc(OC)c1	-1%	·	·	15%	0	·
O=C(Nc1cccc2ccccc12)c1cnn2c1NC(=C1CC1)C=C2C(F)F	2%	·	·	16%	·	·
O=C(NC(=S)Nc1ccc(S(=O)(=O)Nc2nccs2)cc1)c1ccc(F)cc1	-3%	?	·	22µM*	5	7
Cn1c2ccccc2c(=O)n2c(=O)c3ccccc3cc12	·	·	?	·	·	-35*
CN(CCCC1CCCC1)C(=O)CC1C(=O)NCCN1Cc1cccc(F)c1F (centres undefined)	9%	-7	4%	40µM*	5	·
CCCSS/C(CCO)=C(\C)N(C=O)Cc1cnc(C)nc1N	·	·	·	·	0	·
CCOC(=O)CCCNC(=O)N1CCc2nc(-c3ccc(OC)cc3C)c3c(c2C1)CO[C@@H](c1ccccc1)C3	·	·	·	·	·	0
COc1cc(C)ccc1OCCSc1nc2ccc(NC(C)=O)cc2s1	-8%	·	·	-2%	-6	·
COc1ccccc1C(=O)O/N=C(\N)c1ccccn1	-1%	-3	7%	4%	-12	-6
O=C(C1CCCCC1)N1CCC(c2nc3c(nnn3Cc3ccccc3Cl)c(=O)[nH]2)CC1	-5%	-21	·	13%	-6	·
COc1cc(NC(=O)CSc2ccc(-c3ccco3)nn2)cc(OC)c1	2%	-13	-4%	35µM*	-18	·
Cc1ccc2[nH]c(C)c(CC(=O)O)c2c1	1%	-9	-4%	-23%	-3	-40*
O=C(CCl)N(c1ccccc1)C1CCCCC1	14%[57.1 µM]	-17	-3%	3.2µM*	7	3
Cc1[nH]n(S(=O)(=O)c2ccccc2)c(=O)c1N=Nc1cccc(Cl)c1	3%[57.1 µM]	?	3%	1%[57.1 µM]	3	1
CCCCN(C(=O)c1cc(-c2ccco2)nc2ccccc12)c1c(N)n(CCC)c(=O)[nH]c1=O	0%	16	·	79µM*	-12	·
CCCCCN1CCCCC(NC(=O)c2c(F)cccc2F)C1=O (centres undefined)	·	·	·	·	7	·
O=C(Nc1cc(Cl)ccc1Cl)c1cc(S(=O)(=O)N2CCCc3ccccc32)ccc1F	3%[57.1 µM]	·	·	20%[57.1 µM]	-3	·
Cc1ccc(/C=N/NC(=O)CSc2nc3ccccc3n2C)s1	-17%	-3	·	-10%	4	-32*
Cc1nc(SCC(=O)c2ccccc2)c(C#N)c(-c2ccco2)c1C(=O)NCc1ccco1	15%	4	0%	50µM*	?	-22
CCOC(=O)c1ccccc1OC(=O)CS(=O)c1ccccc1[N+](=O)[O-] (centres undefined)	0%	-4	1%	-16%	5	2
Cc1ccc2nc(-c3ccccc3)cn2c1	54%	?	20%	-9%	-70*	-13
CN1CCCN(S(=O)(=O)c2ccc3c(c2)n(C)c(=O)c(=O)n3C)CC1	·	·	·	·	-3	·
O=C(NCCSc1ccc(Cl)cc1)c1ccco1	2%	-5	-1%	10%	0	1
